In PubChem BioAssay:
Records with an inconclusive call do not appear. The source made the active and inactive calls.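 Rule for the calls, unless noted: active = inhibition above 50%, about 3 SD of the validation set; inactive = the rest.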

Tests used:
[1] = yeast TOR pathway RPL19A-GFP modulators, primary screen, cell-based, S. cerevisiae, multiplex flow cytometry (AID 1862; in the data active = percent of DMSO control GFP below about 86%;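 note: lower values mimic rapamycin by blocking the RPL19A rise seen in DMSO cells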); conditions: S. cerevisiae RPL19A-GFP strain, flow cytometry fluorescence, 3 h; at 10 µM; stronger effect = lower value
[2] = modulators of MEP2-GFP levels in yeast, primary screen, S. cerevisiae, multiplex flow cytometry (AID 1867;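 active = GFP response, as percent of the DMSO control, above the screen-wide mean plus 3 SD, about 139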;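 note: median GFP channel fluorescence of barcode-gated MEP2-GFP cells measured by flow cytometry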); conditions: S. cerevisiae MEP2-GFP strain, 3 h, at 10 µM, stronger effect = higher value, 100% means same as DMSO wells
[3] = modulators of CIT2-GFP expression in yeast, primary screen, S. cerevisiae, GFP fusion, multiplex flow cytometry (AID 1870;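 active = percent response above a set limit, the screen-wide mean plus 3 SD, cut at about 130% in these data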;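 note: barcoded CIT2-GFP strain pooled with four other GFP strains with rapamycin as positive control; median GFP fluorescence per well over plate mean of DMSO wells so 100% = DMSO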); conditions: 3 h, at 10 µM, stronger effect = higher value
[4] = modulators of LAP4-GFP expression in yeast, primary screen, S. cerevisiae, multiplex flow cytometry (AID 1873;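 active = GFP signal, as percent of the solvent control, above the screen mean plus 3 SD, about 149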); conditions: 3 h, at 10 µM, stronger effect = higher value
[5] = modulators of AGP1-GFP expression in yeast TOR pathway, primary screen, cell-based, multiplex flow cytometry, S. cerevisiae (AID 1887;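 active = GFP signal above the screen-wide mean plus 3 SD, that is over about 124.5% of the solvent control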;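 note: AGP1-GFP fusion strain of S. cerevisiae within a five-strain barcoded multiplex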); conditions: 3 h, at 10 µM, stronger effect = higher value
[6] = inhibitors of CD8+ T cell-vesicle binding, pilot screen, LFA-1/ICAM-1 modulator project, MLPCN validation set, flow cytometry (AID 2523;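 active = response below a set limit, under 55% cells CD8-positive and vesicle-bound, and CD8 cells' 90th-percentile brightness under 279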;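 for vesicle binding response: mean PE anti-B7-1 fluorescence of CD8+ cells relative to row control; 100% = QL9-loaded vesicles with DMSO vehicle in the same plate row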); conditions: 2C mouse CD8+ T cells, at 7 µM, stronger effect = lower value; double positive events: measured here: CD8+/vesicle+ event percentage
[7] = target: Integrin beta-1 (Homo sapiens) + Integrin alpha-4 (Homo sapiens) (UniProt P13612+P05556); assay: inhibition of HUTS-21 binding to VLA-4, pilot screen, VLA-4 allosteric modulator project, U937 cells, HUTS-21 mAb, flow cytometry, validation set (AID 2674); conditions: HUTS-21 LIBS mAb binding, at 6.7 µM, stronger effect = higher value, binding induced by LDV ligand;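 note: antibody binding induced by the VLA-4 ligand LDV present at three times its Kd; 0% = LDV ligand with antibody and no compound and 100% = antibody without LDV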
[8] = superoxide lowering in aged yeast cells, pilot screen, validation compound set (AID 2706;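 active = superoxide response below 65% of plate, a cut near 3 SD across the whole screen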;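 note: yeast exposed to compound for one week at 30 degrees C before staining; 100% = mean of all compound wells on the same plate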); conditions: S. cerevisiae aging, superoxide DHE fluorescence; at 10 µM; stronger effect = lower value
[9] = target: Beta-adrenergic receptor kinase 1 (Homo sapiens) (UniProt P25098); assay: GRK2 binders displacing RNA aptamer, biochemical, validation, human GRK2, bead flow cytometry (AID 488806;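 active = aptamer binding inhibition above 30%, about 3 SD of noise from non-fluorescent compounds; inactive = inhibition at or below 30%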); conditions: bead-bound GRK2, FAM-aptamer displacement, at 10 µM, stronger effect = higher value
[10] = target: Beta-2 adrenergic receptor (Homo sapiens) (UniProt P07550); assay: beta2AR agonists driving receptor internalization, pilot screen, cell-based, FAP fluorogen, flow cytometry, validation set (AID 504459;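 active = percent response above 42, roughly 3 SD of non-fluorescent test compounds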;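 note: agonist-driven loss of surface beta2AR via internalization measured by FAP dye flow cytometry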); conditions: Am2.2-beta2AR cells, FAP surface receptor flow cytometry; at 10 µM; stronger effect = higher value
[11] = target: AP-2 complex subunit beta (Homo sapiens) (UniProt P63010); assay: inhibitors of arrestin peptide binding to AP2, pilot screen, biochemical, validation set, GST-AP2 beads, flow cytometry (AID 504541;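 active = inhibition above 54%, about 3 SD of non-fluorescent compounds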;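 note: AP2 carries R879A mutation and is captured from E. coli lysate; bead-bound FITC arrestin peptide fluorescence measuring arrestin peptide binding to AP2; 0% = DMSO wells and 100% = excess unlabeled arrestin peptide control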); conditions: FITC arrestin peptide, at 10 µM, stronger effect = higher value, AP2 beta2 appendage fragment, R879A mutant
[12] = yeast V-ATPase proton transport modulators, S. cerevisiae, pHLuorin, HTS validation (AID 504600; in the data active = response above about 15%;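 note: plate controls were DMSO for no effect and reference compound for full effect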); conditions: S. cerevisiae pHLuorin cytosolic pH, at 10 µM, stronger effect = higher value
[13] = tested on: anti-desmoglein-3 scFv antibody binding to human DSG3; assay: inhibitors of anti-DSG3 scFv binding to DSG3, pilot screen, biochemical, validation compound set, bead-based, flow cytometry (AID 588368;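 active = binding below the plate cutoff, the plate median minus 3 SD, with a reading above zero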;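 note: signal is the median channel fluorescence of bead-bound GFP antibody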); conditions: Protein G beads, DSG3-Fc, scFv-GFP binding, at 10 µM, stronger effect = lower value
[14] = inhibitors of fungal efflux pumps CDR1, CDR2, MDR1, pilot screen, validation compound set, multiplex, phenotypic (AID 588506;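 active = efflux inhibition above 0.42, the validation set average plus 4 SD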;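 note: Nile Red retained in cells so higher fluorescence means more efflux inhibition; 0 = negative control wells and 1 = enniatin B 25 µM full block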); conditions: S. cerevisiae pump-expressing triplex, Nile Red efflux flow cytometry; at 10 µM; stronger effect = higher value; the pumps come from Candida albicans
[15] = target: ATP-binding cassette sub-family B member 6 (Homo sapiens) (UniProt Q9NP58); assay: ABCB6 transporter inhibitors, pilot screen, K562-ABCB6 cells, flow cytometry, validation set (AID 588550;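 active = inhibition above the screen-wide mean plus 3 SD, about 51%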;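 note: 0% = DMSO wells and 100% = benzethonium chloride 70 µM positive control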); conditions: K562-ABCB6 porphyrin accumulation, 1 h, at 10 µM, stronger effect = higher value
[16] = promoters of myeloid differentiation in arrested cells, primary screen, cell-based, GFP/MAC1 double positive, flow cytometry, validation set (AID 588685;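 active = differentiation response of at least 50%, scaled between solvent and reference control, from cells with both markers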;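 note: compound exposure lasts four days before antibody staining and flow analysis; 0% = DMSO wells and 100% = 5 µM fulvestrant positive control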); conditions: ER-HoxA9 marrow cells, stronger effect = higher value, normalized: vehicle 0, fulvestrant 100

ATP-binding cassette sub-family B member 6 (Homo sapiens), sequence (Q9NP58 whole entry, looked up): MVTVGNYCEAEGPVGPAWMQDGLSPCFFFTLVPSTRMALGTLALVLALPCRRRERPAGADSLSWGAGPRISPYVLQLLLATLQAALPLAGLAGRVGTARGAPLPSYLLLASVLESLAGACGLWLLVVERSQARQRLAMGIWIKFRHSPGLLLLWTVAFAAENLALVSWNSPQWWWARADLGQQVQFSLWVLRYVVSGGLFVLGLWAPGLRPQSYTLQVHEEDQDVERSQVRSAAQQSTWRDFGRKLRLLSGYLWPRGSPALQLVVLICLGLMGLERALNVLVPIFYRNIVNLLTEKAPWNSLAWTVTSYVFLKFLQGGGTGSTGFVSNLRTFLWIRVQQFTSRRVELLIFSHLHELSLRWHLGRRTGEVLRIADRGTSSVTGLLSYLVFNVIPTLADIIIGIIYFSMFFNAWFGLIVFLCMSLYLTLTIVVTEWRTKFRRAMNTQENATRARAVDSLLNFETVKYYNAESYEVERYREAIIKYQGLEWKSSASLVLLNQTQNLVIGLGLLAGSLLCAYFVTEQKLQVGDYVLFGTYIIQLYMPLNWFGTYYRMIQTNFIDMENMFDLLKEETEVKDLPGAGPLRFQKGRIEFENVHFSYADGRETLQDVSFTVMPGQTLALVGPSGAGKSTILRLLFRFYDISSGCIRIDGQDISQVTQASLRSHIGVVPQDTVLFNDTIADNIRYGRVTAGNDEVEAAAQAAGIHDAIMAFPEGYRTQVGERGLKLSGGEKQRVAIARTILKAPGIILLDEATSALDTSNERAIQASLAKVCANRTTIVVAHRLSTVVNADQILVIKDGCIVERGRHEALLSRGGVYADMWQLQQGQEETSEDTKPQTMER
Beta-adrenergic receptor kinase 1 (Homo sapiens), sequence (P25098 whole entry, looked up): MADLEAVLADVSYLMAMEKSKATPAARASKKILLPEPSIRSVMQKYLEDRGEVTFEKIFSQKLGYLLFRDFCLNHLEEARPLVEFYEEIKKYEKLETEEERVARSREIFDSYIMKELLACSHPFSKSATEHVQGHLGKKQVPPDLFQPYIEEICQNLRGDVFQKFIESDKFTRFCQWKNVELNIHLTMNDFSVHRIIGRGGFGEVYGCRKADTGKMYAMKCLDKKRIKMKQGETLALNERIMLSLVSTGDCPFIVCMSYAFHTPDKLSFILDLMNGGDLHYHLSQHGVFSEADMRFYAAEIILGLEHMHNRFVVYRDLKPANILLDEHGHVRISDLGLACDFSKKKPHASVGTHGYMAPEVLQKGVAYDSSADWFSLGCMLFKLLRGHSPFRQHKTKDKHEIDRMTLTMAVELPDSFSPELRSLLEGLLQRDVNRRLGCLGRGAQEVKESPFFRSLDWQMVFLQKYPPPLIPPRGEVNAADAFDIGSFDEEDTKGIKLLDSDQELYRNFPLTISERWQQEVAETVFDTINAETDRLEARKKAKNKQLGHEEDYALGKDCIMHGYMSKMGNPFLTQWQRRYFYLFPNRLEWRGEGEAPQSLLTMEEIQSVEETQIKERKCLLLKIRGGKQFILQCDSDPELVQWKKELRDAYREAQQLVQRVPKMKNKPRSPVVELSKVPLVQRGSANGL
Integrin beta-1 (Homo sapiens) + Integrin alpha-4 (Homo sapiens), sequence (P05556 whole entry, looked up): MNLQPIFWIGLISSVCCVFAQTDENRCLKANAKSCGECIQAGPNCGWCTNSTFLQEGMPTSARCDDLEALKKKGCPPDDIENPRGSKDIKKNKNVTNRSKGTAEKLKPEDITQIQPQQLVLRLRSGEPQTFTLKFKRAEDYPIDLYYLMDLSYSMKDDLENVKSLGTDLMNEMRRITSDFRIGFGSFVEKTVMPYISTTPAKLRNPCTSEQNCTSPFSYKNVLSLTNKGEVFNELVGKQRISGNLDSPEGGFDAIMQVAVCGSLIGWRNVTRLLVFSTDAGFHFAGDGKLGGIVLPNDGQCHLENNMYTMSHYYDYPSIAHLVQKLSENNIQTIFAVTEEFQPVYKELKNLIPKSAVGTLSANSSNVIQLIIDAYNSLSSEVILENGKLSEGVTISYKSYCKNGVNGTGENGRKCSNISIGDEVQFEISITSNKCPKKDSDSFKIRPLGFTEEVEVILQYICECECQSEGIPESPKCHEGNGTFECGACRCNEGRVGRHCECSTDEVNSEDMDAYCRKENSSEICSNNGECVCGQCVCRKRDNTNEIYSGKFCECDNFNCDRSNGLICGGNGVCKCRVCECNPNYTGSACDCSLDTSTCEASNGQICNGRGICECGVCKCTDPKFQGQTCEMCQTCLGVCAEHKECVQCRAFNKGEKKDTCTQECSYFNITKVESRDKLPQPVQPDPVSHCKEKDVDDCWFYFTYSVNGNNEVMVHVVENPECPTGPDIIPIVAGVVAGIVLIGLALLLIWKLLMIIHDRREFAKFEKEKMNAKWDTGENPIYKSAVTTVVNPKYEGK
Integrin beta-1 (Homo sapiens) + Integrin alpha-4 (Homo sapiens), sequence (P13612 whole entry, looked up): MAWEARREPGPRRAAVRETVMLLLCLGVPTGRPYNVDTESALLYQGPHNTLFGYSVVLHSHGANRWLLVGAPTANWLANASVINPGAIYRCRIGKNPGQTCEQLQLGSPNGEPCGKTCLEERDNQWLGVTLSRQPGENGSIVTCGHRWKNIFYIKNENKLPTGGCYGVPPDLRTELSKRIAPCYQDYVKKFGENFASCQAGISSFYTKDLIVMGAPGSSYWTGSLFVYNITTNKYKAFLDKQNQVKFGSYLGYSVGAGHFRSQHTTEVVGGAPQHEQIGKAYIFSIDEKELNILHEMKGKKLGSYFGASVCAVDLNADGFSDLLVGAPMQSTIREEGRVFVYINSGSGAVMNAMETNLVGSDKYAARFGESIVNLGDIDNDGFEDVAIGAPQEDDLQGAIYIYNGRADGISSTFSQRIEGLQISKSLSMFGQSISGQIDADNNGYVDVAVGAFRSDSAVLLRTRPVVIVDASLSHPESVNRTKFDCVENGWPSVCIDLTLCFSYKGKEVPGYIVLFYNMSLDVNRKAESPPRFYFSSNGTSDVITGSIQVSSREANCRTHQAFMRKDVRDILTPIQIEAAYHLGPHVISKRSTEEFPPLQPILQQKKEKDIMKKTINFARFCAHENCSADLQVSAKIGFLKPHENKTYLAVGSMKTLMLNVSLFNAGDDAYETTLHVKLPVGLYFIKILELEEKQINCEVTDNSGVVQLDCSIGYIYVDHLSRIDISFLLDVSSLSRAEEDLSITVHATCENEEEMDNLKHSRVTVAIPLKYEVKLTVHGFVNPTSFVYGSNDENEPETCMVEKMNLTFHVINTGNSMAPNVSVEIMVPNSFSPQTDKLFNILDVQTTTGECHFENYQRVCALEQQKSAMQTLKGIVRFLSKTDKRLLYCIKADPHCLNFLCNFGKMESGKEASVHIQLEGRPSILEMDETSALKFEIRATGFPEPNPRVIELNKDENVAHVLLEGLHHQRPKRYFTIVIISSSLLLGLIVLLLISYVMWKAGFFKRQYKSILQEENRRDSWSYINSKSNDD
Beta-2 adrenergic receptor (Homo sapiens), sequence (P07550 whole entry, looked up): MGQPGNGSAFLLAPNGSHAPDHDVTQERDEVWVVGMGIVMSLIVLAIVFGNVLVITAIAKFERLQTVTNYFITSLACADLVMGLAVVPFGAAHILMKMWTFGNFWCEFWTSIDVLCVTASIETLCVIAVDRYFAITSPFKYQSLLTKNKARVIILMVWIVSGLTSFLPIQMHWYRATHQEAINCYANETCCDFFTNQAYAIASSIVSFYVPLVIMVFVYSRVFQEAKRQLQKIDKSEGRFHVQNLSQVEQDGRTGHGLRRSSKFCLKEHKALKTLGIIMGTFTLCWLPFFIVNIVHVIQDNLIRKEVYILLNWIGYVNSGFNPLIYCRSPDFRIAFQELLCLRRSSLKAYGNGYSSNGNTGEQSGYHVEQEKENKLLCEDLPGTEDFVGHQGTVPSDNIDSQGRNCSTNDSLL
AP-2 complex subunit beta (Homo sapiens), sequence (P63010 whole entry, looked up, the tested form may be a part, one chain of several): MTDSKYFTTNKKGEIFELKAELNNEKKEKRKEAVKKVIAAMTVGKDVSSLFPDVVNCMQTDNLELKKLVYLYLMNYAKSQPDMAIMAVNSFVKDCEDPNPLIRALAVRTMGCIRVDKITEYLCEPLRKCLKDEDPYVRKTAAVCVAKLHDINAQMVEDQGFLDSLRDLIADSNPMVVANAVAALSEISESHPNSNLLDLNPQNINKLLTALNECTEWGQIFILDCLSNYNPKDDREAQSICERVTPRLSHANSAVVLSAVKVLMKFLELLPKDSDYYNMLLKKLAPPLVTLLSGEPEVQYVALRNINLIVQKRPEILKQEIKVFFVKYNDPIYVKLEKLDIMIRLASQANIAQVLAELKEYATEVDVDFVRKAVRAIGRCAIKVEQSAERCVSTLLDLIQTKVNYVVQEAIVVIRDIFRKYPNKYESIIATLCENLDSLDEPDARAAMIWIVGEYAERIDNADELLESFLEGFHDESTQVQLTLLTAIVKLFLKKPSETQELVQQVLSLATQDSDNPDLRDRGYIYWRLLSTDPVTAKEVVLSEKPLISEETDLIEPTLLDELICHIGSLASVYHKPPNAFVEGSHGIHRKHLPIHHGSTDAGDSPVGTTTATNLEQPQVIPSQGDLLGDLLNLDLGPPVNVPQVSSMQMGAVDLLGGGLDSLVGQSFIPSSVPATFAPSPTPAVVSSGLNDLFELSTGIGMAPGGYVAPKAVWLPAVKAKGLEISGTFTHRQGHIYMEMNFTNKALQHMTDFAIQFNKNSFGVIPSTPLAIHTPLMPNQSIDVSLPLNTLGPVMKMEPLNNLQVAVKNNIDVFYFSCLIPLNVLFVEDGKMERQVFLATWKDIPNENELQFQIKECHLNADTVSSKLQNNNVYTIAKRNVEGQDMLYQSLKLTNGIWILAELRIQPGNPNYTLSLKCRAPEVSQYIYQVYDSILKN

CC(C)=CCC/C(C)=C/CC/C(C)=C/CC/C(C)=C/CC1=C(C)C(=O)c2ccccc2C1=O
58.9%: double positive events [6]
inactive: percent of DMSO control GFP [1] 98.2% | GFP response vs DMSO [2] 105% | percent response of DMSO control [3] 101% | GFP response vs DMSO [4] 121% | GFP response, % of DMSO [5] 116% | vesicle binding response [6] 205% | inhibition [7] -7.08% | superoxide response (% of plate) [8] 102% | aptamer binding inhibition [9] 2% | response [10] -16% | inhibition [11] -12.1% | response [12] -1.04% | binding (% of control) [13] 99.2% | efflux inhibition (fraction of control) [14] -0.09 | inhibition [15] -4% | differentiation response [16] -6.96%

COc1ccc2oc(C)c(C(N)=O)c2c1
inactive: percent of DMSO control GFP [1] 99.5% | GFP response vs DMSO [2] 109% | percent response of DMSO control [3] 91% | GFP response vs DMSO [4] 118% | GFP response, % of DMSO [5] 102% | vesicle binding response [6] 132% | inhibition [7] 6.4% | superoxide response (% of plate) [8] 96% | aptamer binding inhibition [9] 4% | response [10] -0.3% | inhibition [11] 7.21% | response [12] -6.34% | binding (% of control) [13] 100% | efflux inhibition (fraction of control) [14] -0.21 | inhibition [15] -9% | differentiation response [16] -8.8%
61.6%: double positive events [6]

CC(C)(C)N(Cc1ccccc1)C(=O)c1ccc(Br)o1
inactive: percent of DMSO control GFP [1] 103% | GFP response vs DMSO [2] 102% | percent response of DMSO control [3] 95.7% | GFP response vs DMSO [4] 107% | GFP response, % of DMSO [5] 101% | vesicle binding response [6] 147% | inhibition [7] -7.08% | superoxide response (% of plate) [8] 101% | aptamer binding inhibition [9] 6% | response [10] -22.8% | inhibition [11] 4.28% | response [12] -8.19% | binding (% of control) [13] 97.1% | efflux inhibition (fraction of control) [14] 0.04 | inhibition [15] 6% | differentiation response [16] -11.9%
63.4%: double positive events [6]

COc1cccc(-n2c(C)c3c(OC)cccc(=O)c3c2C)c1
inactive: percent of DMSO control GFP [1] 89.8% | percent response of DMSO control [3] 106% | GFP response vs DMSO [4] 85.8% | GFP response, % of DMSO [5] 92.4% | inhibition [7] -33.3% | superoxide response (% of plate) [8] 109% | aptamer binding inhibition [9] 5% | response [10] -3.28% | inhibition [11] 41% | response [12] -5.84% | binding (% of control) [13] 103% | efflux inhibition (fraction of control) [14] 0.12 | inhibition [15] 0% | differentiation response [16] -4.91%
49.9%: double positive events [6]
active: GFP response vs DMSO [2] 140% | vesicle binding response [6] 53.8%

COc1ccccc1/C=C/CN1CCN(Cc2ccc(F)cc2)C(CCO)C1 (stereo not drawn)
63.2%: double positive events [6]
inactive: percent of DMSO control GFP [1] 101% | GFP response vs DMSO [2] 98.8% | percent response of DMSO control [3] 98.2% | GFP response vs DMSO [4] 91.6% | GFP response, % of DMSO [5] 98.5% | vesicle binding response [6] 171% | inhibition [7] -3.18% | superoxide response (% of plate) [8] 92.6% | aptamer binding inhibition [9] 1% | response [10] 9.17% | inhibition [11] -20.3% | response [12] 0.79% | binding (% of control) [13] 107% | efflux inhibition (fraction of control) [14] -0.38 | inhibition [15] 8% | differentiation response [16] -3.4%

CN(C)c1ccc(Nc2c3c4c(cccc4n(C)c2=O)C(=O)c2ccccc2-3)cc1
inactive: percent of DMSO control GFP [1] 99.3% | GFP response vs DMSO [2] 108% | percent response of DMSO control [3] 111% | GFP response vs DMSO [4] 126% | GFP response, % of DMSO [5] 108% | vesicle binding response [6] 195% | inhibition [7] -0.27% | superoxide response (% of plate) [8] 71% | aptamer binding inhibition [9] 0% | response [10] -25.2% | inhibition [11] 16.7% | response [12] -0.9% | binding (% of control) [13] 93.8% | efflux inhibition (fraction of control) [14] -0.17 | inhibition [15] 3% | differentiation response [16] -9.91%
60.5%: double positive events [6]

COc1ccc2c(CC(=O)NCC3CCC(C(=O)O)CC3)cc(=O)oc2c1 (stereo not drawn)
inactive: percent of DMSO control GFP [1] 101% | GFP response vs DMSO [2] 103% | percent response of DMSO control [3] 105% | GFP response vs DMSO [4] 101% | GFP response, % of DMSO [5] 107% | vesicle binding response [6] 116% | inhibition [7] -9.13% | superoxide response (% of plate) [8] 111% | aptamer binding inhibition [9] -2% | response [10] -4.55% | inhibition [11] -1.68% | response [12] 7.23% | binding (% of control) [13] 102% | efflux inhibition (fraction of control) [14] 0.04 | inhibition [15] -1% | differentiation response [16] 4.2%
59.6%: double positive events [6]

COc1ccc(O)c(C(=O)/C=C/c2cc3ccccc3o2)c1
59.6%: double positive events [6]
inactive: percent of DMSO control GFP [1] 95.9% | GFP response vs DMSO [2] 112% | percent response of DMSO control [3] 96.7% | GFP response vs DMSO [4] 109% | GFP response, % of DMSO [5] 95.2% | vesicle binding response [6] 117% | inhibition [7] -0.43% | superoxide response (% of plate) [8] 106% | aptamer binding inhibition [9] 3% | response [10] 23% | inhibition [11] 1.27% | response [12] 0.06% | binding (% of control) [13] 102% | efflux inhibition (fraction of control) [14] -0.17 | inhibition [15] 1% | differentiation response [16] -2.4%

CC(=O)NC(Cc1c[nH]c2ccccc12)C(=O)N/N=C/c1ccccc1 (stereo not drawn)
active: inhibition [11] 60.7%
inactive: percent of DMSO control GFP [1] 98.6% | GFP response vs DMSO [2] 108% | percent response of DMSO control [3] 104% | GFP response vs DMSO [4] 99.1% | GFP response, % of DMSO [5] 98.6% | vesicle binding response [6] 200% | inhibition [7] -15.8% | superoxide response (% of plate) [8] 98% | aptamer binding inhibition [9] -3% | response [10] -1.6% | response [12] -13.1% | binding (% of control) [13] 104% | efflux inhibition (fraction of control) [14] 0 | inhibition [15] -12% | differentiation response [16] -3.11%
62.8%: double positive events [6]
